Reference: ChEMBL document CHEMBL1157539, “Thousands of chemical starting points for antimalarial lead identification” (Nature, 2010)

These compounds were tested on Plasmodium falciparum (assay: GSK_TCMDC: Inhibition of Plasmodium falciparum Dd2 in whole red blood cells, using parasite LDH activity as an index of growth. Test compounds present at 2uM).
Type: functional
`CCN1C(=O)C(=NN=C(S)N2CCCC2)c2ccccc21` gave an Inhibition of 9%.
`COc1cccc(Cn2ccc3c4c(N)nc(N)nc4ccc32)c1` gave an Inhibition of 96%.
`Cl.Nc1nc(N)c2c3c(ccc2n1)NCCC3` gave an Inhibition of 0%.
`O=c1c2ccc(Sc3ccccn3)cc2n(-c2ccccc2)c2cc(Sc3ccccn3)ccc12` was tested, and the Inhibition was 70%.
For `COc1ccc2c(c1CNCCCCCCNCc1c(OC)ccc3c1CCCC3)CCCC2`, the Inhibition was 7%.
With `CCOc1cc2ncnc(Nc3ccc(OCc4c(Cl)cccc4Cl)c(OC)c3)c2cc1OCC.Cl` the Inhibition was 12%.
In the case of `C=CCOc1ccc(Cc2cnc(N)nc2N)cc1CCC`, the Inhibition was 0%.
For `CCC(C(C)C)n1ccc2c3c(N)nc(N)nc3ccc21` (stereo unspecified), the Inhibition was 95%.
`Cl.N=C(N)c1ccc2[nH]c(-c3cc4cc(C(=N)N)ccc4o3)cc2c1` gave an Inhibition of 87%.
For `Cc1cccc(Cn2ccc3c4c(N)nc(N)nc4ccc32)c1`, the Inhibition was 98%.
Work on `CCc1cccc(-c2cc(N)n(C)c3nc(N)nc(=O)c2-3)c1` yielded an Inhibition of 28%.
For `Nc1nc(N)c2c(Sc3ccc(F)cc3)cccc2n1`, the Inhibition was 0%.
`CC(=O)Oc1c(Br)c(C)nc(C)c1-c1ccc(Oc2ccc(OC(F)(F)F)cc2)cc1` was tested, and the Inhibition was 97%.
In the case of `CCC(=C(CC)c1ccc(O)c(CNC2CCCCC2)c1)c1ccc(O)c(CNC2CCCCC2)c1.Cl`, the Inhibition was 100%.
`CN(Cc1cnc2nc(N)nc(N)c2n1)c1ccc(C(=O)N[C@H](CCC(=O)OC(C)(C)C)C(=O)N[C@@H](CCC(=O)OC(C)(C)C)C(=O)OC(C)(C)C)cc1` showed an Inhibition of 1%.
In the case of `Cl.O[C@@H](c1cc(C(F)(F)F)nc2c(C(F)(F)F)cccc12)[C@H]1CCCCN1`, the Inhibition was 99%.
